High-throughput results as filed in PubChem.
HDAC3 inh: human HDAC3 inhibition; O15379; inhibition, % at 8.3 µM; AID 2718; recombinant HDAC3, fluorogenic peptide/trypsin coupled, fluorescence; 320,000 tested, 0.15% active; in the data active = inhibition above about 26%, passing the limit was not always enough
Target sequence (O15379 whole entry, looked up): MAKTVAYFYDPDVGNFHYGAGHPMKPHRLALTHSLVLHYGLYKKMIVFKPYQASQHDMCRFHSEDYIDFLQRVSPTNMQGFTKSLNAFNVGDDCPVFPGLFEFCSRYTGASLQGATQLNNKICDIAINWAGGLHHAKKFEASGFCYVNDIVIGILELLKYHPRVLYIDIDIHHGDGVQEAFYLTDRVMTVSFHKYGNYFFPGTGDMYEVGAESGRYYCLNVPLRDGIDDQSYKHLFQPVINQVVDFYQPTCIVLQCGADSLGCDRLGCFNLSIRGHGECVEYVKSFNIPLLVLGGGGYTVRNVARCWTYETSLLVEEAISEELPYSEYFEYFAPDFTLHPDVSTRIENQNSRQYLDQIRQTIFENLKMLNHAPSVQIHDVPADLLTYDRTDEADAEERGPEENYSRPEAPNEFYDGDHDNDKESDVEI
TMEM16A inh: blocks the mouse calcium-activated chloride channel TMEM16A. normalized B-score (activity score, 25-100; higher = stronger inhibition) at 10 µM. 310,000 tested, 1.2% active. HEK293 TMEM16A/YFP iodide influx fluorescence, ionomycin. Q8BHY3;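 active = ratio plate-corrected score three or more library SD toward inhibition, starting fluorescence score within five deviations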;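 also: score derived from kinetic fluorescence span divided by baseline fluorescence per well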
CHT inh: inhibits the human high affinity choline transporter | Q9GZV3 | CHT-expressing cells, membrane potential dye, choline response; hits give low values | B-score at 10 µM | 310,000 tested, 0.86% active | AID 488975;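 active = B-score over 3 SD under the library average, and starting fluorescence ratio not unusually high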;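 also: choline stimulus applied at its EC90 after an EC20 pre-addition; B-score computed on integrated fluorescence ratio after choline addition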
ANO1 activ: mouse TMEM16A channel activation, primary screen; Q8BHY3; HEK293 TMEM16A/YFP-H148Q/I152L, iodide quench fluorescence; hits give low values; B-score at 10 µM; 340,000 tested, 0.3% active; AID 623877;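 active = fluorescence-ratio B-score plate-corrected deviation score at least 3 library SD below zero, with starting fluorescence score within 5 deviations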;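 also: channel opened by trigger with iodide after compound preincubation; score built on the fluorescence ratio of max minus min over baseline; more negative score means more quench and so TMEM16A activation or potentiation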
PHOSPHO1 inh: blocks human PHOSPHO1 phosphatase activity; Q8TCT1; recombinant PHOSPHO1, absorbance phosphatase assay; inhibition, % at 13.3 µM; 290,000 tested, 1.1% active; AID 1565; in the data active = inhibition above about 60%
Target sequence (Q8TCT1 whole entry, looked up): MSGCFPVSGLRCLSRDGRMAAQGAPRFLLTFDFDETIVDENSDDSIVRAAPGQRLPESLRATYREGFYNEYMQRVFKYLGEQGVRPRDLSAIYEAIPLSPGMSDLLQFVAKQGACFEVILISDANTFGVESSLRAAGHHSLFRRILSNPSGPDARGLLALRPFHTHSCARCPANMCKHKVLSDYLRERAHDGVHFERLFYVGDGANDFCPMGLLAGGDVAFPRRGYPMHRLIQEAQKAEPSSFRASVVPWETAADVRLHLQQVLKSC
CHT PAM: allosteric activators of human choline transporter CHT. CHT-expressing cells, membrane potential dye, choline EC20; hits give high values; LV-AA mutant CHT in HEK293 cells. B-score at 10 µM. 310,000 tested, 0.49% active;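 active = initial fluorescence not abnormally high and integrated response B-score, plate-corrected, over 3 SD above library mean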
CHT activ conf: human CHT activation, confirmatory screen | shares compounds with CHT PAM | CHT-expressing cells, membrane potential dye fluorescence (FDSS); % of choline EC20–EC90 response window; HEK293 expressing CHT LV-AA mutant; choline added at its EC20 | activation, % at 10 µM | 2,500 tested, 91% active | AID 504833;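 active = primary screen active, with duplicate mean activation above negative control mean plus 3 SD, cut at about 11% in these data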
HEK293 MP dye: activity in parental HEK293 cells lacking CHT | 2,500 tested, 62% active | shares compounds with CHT PAM | ratio readout change at 10 µM, hits read low | membrane potential dye fluorescence (FDSS); measured after EC20 choline addition | AID 623908;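 active = duplicate-averaged ratio beyond 3 SD from buffer wells, up or down, though filed actives are nearly all decreases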
TMEM16A reconf: reconfirmed blocker of mouse TMEM16A calcium-activated chloride channel | shares compounds with TMEM16A inh | HEK293 TMEM16A/YFP-H148Q, iodide quench fluorescence; ionomycin added to raise cell calcium | inhibition, % at 10 µM | 2,300 tested, 39% active | AID 652189;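 active = mean duplicate percent inhibition, scaled so buffer wells are 0 and the reference blocker 100, over three buffer SD above buffer mean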
TMEM16A Ca cntr: calcium mobilization counter-screen hit for TMEM16A inhibitor series; shares compounds with TMEM16A inh; calcium response (% of ionomycin), % at 10 µM; TMEM16A/YFP HEK293, Fluo4 calcium mobilization; 2,300 tested, 2% active;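 active = duplicate-averaged calcium signal over 20% of the ionomycin maximum, relative to buffer baseline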;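 also: each well's signal is peak minus trough fluorescence divided by its pre-addition baseline; 0% = buffer wells and 100% = ionomycin wells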
YFP-HEK293 quench: counter-screen for TMEM16A inhibitors: effect in parental YFP-HEK293 cells; YFP ratio F(max-min)/F0 at 10 µM; iodide YFP quench, ionomycin; shares compounds with TMEM16A inh; 2,300 tested, under 10 active; AID 652233;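 active = yellow fluorescent protein signal ratio exceeding the buffer control mean by over 5 SD of those controls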;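 also: ratio is mean of duplicate wells from kinetic YFP trace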
ClC-1 rat inh: selectivity of TMEM16A inhibitors: inhibition of rat ClC-1 chloride channel | 2,300 tested, under 10 active | shares compounds with TMEM16A inh | CHO ClC-1-YFP, iodide influx fluorescence quench; iodide control reads 0, buffer control 100 | AID 652236 | ratio percent, % at 10 µM;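 active = duplicate-mean ratio percent above the mean of iodide-only control wells, which defines zero, plus 5 of their SD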;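 also: higher percent means stronger block of ClC-1 iodide influx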
Starred values were filed as active, the others as inactive; i = inactive; nt = no result given. Sampled rows, rich in hits. Any-hit rate of the full collection: about 3.2%.

SMILES	HDAC3 inh	TMEM16A inh	CHT inh	ANO1 activ	PHOSPHO1 inh	CHT PAM	CHT activ conf	HEK293 MP dye	others
OC(Cn1c2ccccc2c2ccccc21)C[n+]1cccc2ccccc21 (stereo unspecified)	0	i	i	i	32	i	39*	-38*
O=C(O)C1CN2CCC1CC2 (stereo unspecified)	-9	i	i	i	-3	i	nt	nt
NS(=O)(=O)c1nc[nH]c1[N+](=O)[O-]	nt	nt	nt	i	nt	nt	nt	nt
CCOC(=O)C(O)(c1ccc(NC(=S)NC(=O)c2ccc(Cl)cc2Cl)c(C)c1)C(F)(F)F (stereo unspecified)	16	25*	i	i	-2	i	nt	nt	TMEM16A reconf=54%*;TMEM16A Ca cntr=i;YFP-HEK293 quench=-0.82;ClC-1 rat inh=-6
CC(C)CC(C)N (stereo unspecified)	-10	nt	nt	i	nt	nt	nt	nt
CN1CCN(c2ccc([N+](=O)[O-])c(NCC3CCCO3)c2)CC1 (stereo unspecified)	5	i	i	i	1	6.3*	52*	-51*
CN(C)c1nc(-c2ccccc2)[n+](C)s1	2	i	i	i	35	i	26*	-49*
O=c1[nH]c(=S)n(-c2ccccc2)c(O)c1/C=N/N1CCCCC1c1cccnc1 (stereo unspecified)	11	i	i	i	30	i	nt	nt
O=C(Nc1ccccc1)c1cc([N+](=O)[O-])ccc1N1CCNCC1	3	i	i	i	48	i	nt	nt
CC(C)COc1ccc(Cc2c(O)[nH]c(=S)[nH]c2=O)cc1	0	i	i	i	29	i	nt	nt
CCCC[N+]12CCC(CC1)C(=C(c1ccccc1)c1ccccc1)C2	-8	i	i	i	9	9.4*	61*	i
CN(C)c1ccc(/C=C/c2cc[n+](C)c3ccccc23)cc1	nt	nt	nt	i	-5	nt	nt	nt
COC(=O)C1=C(c2ccccc2)C[C@@H]2CC[C@H]1N2C(=O)NCCNC(C)=O	0	i	i	i	nt	i	nt	nt
O=C1NC2NC(=O)N([N+](=O)[O-])C2N1 (stereo unspecified)	-2	i	i	i	8	i	nt	nt
C[n+]1ccc(-c2ccccc2)c2ccccc21	-22	i	i	i	nt	8.6*	85*	-70*
COc1cc2c(cc1OC)-c1c3c(cc4c1[C@@H](C2)N(C)CC4)OCO3	-16	i	i	i	-11	i	42*	-48*
Cc1cccc(CN2CCN(CC(=O)N3CCC4(CC3)OCCO4)C2=O)c1	-12	i	i	i	12	i	nt	nt
Cc1ccc(-c2nc(N3CCOCC3)s[n+]2-c2ccccc2)cc1	17	i	i	i	-12	6.7*	55*	i
O=[N+]([O-])c1ccc(-[n+]2c(-c3ccccc3)cc(-c3ccccc3)cc2-c2ccccc2)cc1	11	i	i	i	36	i	66*	-28*
C[n+]1c(-c2ccccc2)cc(-c2ccc(O)cc2)cc1-c1ccccc1	4	i	i	i	8	7*	55*	-58*
CC1CN=C(Nc2ccc(F)c(Cl)c2)S1 (stereo unspecified)	2	i	i	i	16	i	nt	nt
C[n+]1ccc(-c2cc[n+](C)cc2)cc1	-2	i	i	i	nt	11*	85*	-100*
CC1=NCCc2c1[nH]c1cc(O)ccc21	-67	i	i	i	nt	i	nt	nt
CN1CCN(c2ccc([N+](=O)[O-])c(SCCO)c2)CC1	0	i	i	i	-3	6.8*	37*	-65*
CC(C)C(=O)c1cn(Cc2ccccc2C#N)c2ccccc12	-4	i	i	i	7	i	nt	nt
SMILES	HDAC3 inh	TMEM16A inh	CHT inh	ANO1 activ	PHOSPHO1 inh	CHT PAM	CHT activ conf	HEK293 MP dye	others
O=[N+]([O-])c1ccc2nc(N3CCNCC3)ccc2c1	2	i	i	nt	nt	11*	37*	-51*
C[n+]1c(-c2ccccc2)sc2ccccc21	-5	i	i	i	-14	i	52*	-42*
Cn1c(O)c(/C=N/N2CCOCC2)c(=O)n(C)c1=S	3	i	i	i	9	i	nt	nt
OCC[N+]12CCC(CC1)C(C(O)(c1ccccc1)c1ccccc1)C2 (stereo unspecified)	1	i	i	i	28	i	nt	nt
COCCNC(=O)N1[C@H]2CC[C@@H]1C(C(=O)OC)=C(c1cccc(C#N)c1)C2	-3	nt	nt	i	nt	nt	nt	nt
CC(=O)O[C@@H]1[C@H]2CC[C@@H]3[C@]1(C[C@@H](OC(C)=O)[C@@]1(O)C([C@@H]4O[C@@H]4C1(C)C)[C@]3(C)O)C[C@@]2(C)O (stereo partly specified)	-3	i	i	i	11	i	nt	nt
CCC[N+]12CCC(CC1)C(=C(c1ccccc1)c1ccccc1)C2	0	i	i	i	3	6.5*	16*	i
CN1C2CCC1CC(OC(=O)CCN1CCCC1)C2 (stereo unspecified)	2	i	i	i	23	i	nt	nt
Cc1ccc2nc(N3CCC(C(=O)N4CCC5(CC4)OCCO5)CC3)sc2c1	-5	i	i	i	11	i	nt	nt
O=C1CN=C(c2ccccc2)c2c(sc3c2CCCC3)N1	-6	i	i	i	5	i	nt	nt
CC(N)Cc1c[nH]c2cc3c(cc12)OCCO3 (stereo unspecified)	5	i	i	i	-7	i	nt	nt
CN(C)c1ccc(/C=C/C=C/c2sc3ccccc3[n+]2C)cc1	0	i	i	i	6	i	nt	nt
